# Measurements published in PubChem BioAssay (NCI).
# Compounds without any hit were thinned out: in the full panel of roughly 79,000, 15% have a hit. Unmarked numbers belong to inactive results. Activity calls are given as the source filed them. No stated cut-off is given here; in the data, active means growth inhibition above about 70%; inactive means the rest.
# Key:
# [1] = NCI Yeast Anticancer Drug Screen. Data for the rad50 strain (AID 155);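 further: 0% = growth of vehicle-only cultures of the same strain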; details: S. cerevisiae rad50 strain growth inhibition, stronger effect = higher value
# In short: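 Growth of the mutant yeast was measured after compound exposure and referenced to vehicle-treated cultures.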
# [2] = NCI Yeast Anticancer Drug Screen. Data for the mec2-1 strain (AID 157); details: S. cerevisiae mec2-1 strain, stronger effect = higher value
# In short: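 Vehicle-treated cultures served as reference for growth inhibition of compound-exposed mec2-1 yeast.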
# [3] = NCI Yeast Anticancer Drug Screen. Data for the sgs1 mgt1 strain (AID 161);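 further: 0% = growth of cultures given vehicle only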; details: S. cerevisiae sgs1 mgt1 strain, stronger effect = higher value
# In short: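 Mutant yeast exposed to compound; growth scored against vehicle-only wells.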
# [4] = NCI Yeast Anticancer Drug Screen. Data for the cln2 rad14 strain (AID 165);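 further: 0% = growth equal to vehicle treated cultures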; details: S. cerevisiae cln2 rad14 strain, stronger effect = higher value
# In short: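 Each compound was tested on cln2 rad14 yeast. Inhibition of growth was calculated against vehicle-exposed controls.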
# [5] = NCI Yeast Anticancer Drug Screen. Data for the bub3 strain (AID 167); details: S. cerevisiae bub3 mutant strain, stronger effect = higher value
# In short: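 Whole-cell yeast assay. The mutant strain was incubated with compounds, and growth inhibition was determined by comparison with vehicle-treated cells.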
# [6] = NCI Yeast Anticancer Drug Screen. Data for the mlh1 rad18 strain (AID 175); details: S. cerevisiae mlh1 rad18 strain growth inhibition, stronger effect = higher value
# In short: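 Vehicle-treated cultures served as the reference for growth inhibition in a yeast strain carrying DNA damage repair alterations exposed to each compound.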
# [7] = at 5.0 µM (retest, dose inferred, filed as 0.5)
# [8] = at 50.0 µM (retest, dose inferred, filed as 5.0)
Compound,"growth inhibition [1, 7] [%]","growth inhibition [1, 8]",growth inhibition ([1]; at 50.0 µM),"growth inhibition [2, 7]","growth inhibition [2, 8]",growth inhibition ([2]; at 50.0 µM),"growth inhibition [3, 7]","growth inhibition [3, 8]",growth inhibition ([3]; at 50.0 µM),"growth inhibition [4, 7] [%]","growth inhibition [4, 8]",growth inhibition ([4]; at 50.0 µM),"growth inhibition [5, 7]","growth inhibition [5, 8]",growth inhibition ([5]; at 50.0 µM),"growth inhibition [6, 7]","growth inhibition [6, 8]",growth inhibition ([6]; at 50.0 µM)
CC12CCC(O)CC1=CCC1C2CCC2(C)/C(=C\C#N)CCC12 (configuration not stated),-6,53%,69.2%,5%,78% (active),9.9%,11%,90% (active),52.3%,2,81% (active),-1.95%,2%,87% (active),31.3%,-8%,97% (active),73.9% (active)
O=C1C=CC(=Nc2ccc(O)c3ncccc23)c2cccnc21,34,92% (active),94% (active),11%,96% (active),95% (active),29%,96% (active),95.2% (active),-1,95% (active),86.7% (active),17%,94% (active),95.6% (active),50%,95% (active),92.4% (active)
CSS(=O)(=O)c1ccc(C)cc1,22,99% (active),99.7% (active),22%,100% (active),99.7% (active),21%,100% (active),99.2% (active),-27,99% (active),99.4% (active),18%,100% (active),99.5% (active),-10%,99% (active),99.5% (active)
CC(C)[CH2][Ge]([Cl])([Cl])[Cl],1,-8%,98.5% (active),2%,-2%,98.8% (active),3%,-15%,98.7% (active),-2,-14%,98.5% (active),3%,-3%,99% (active),1%,1%,99% (active)
C/C(=N/NC(=S)Nc1ccc(C)cc1)c1ccccn1,31,99% (active),79.2% (active),33%,99% (active),84.9% (active),32%,99% (active),88.5% (active),-15,99% (active),88.3% (active),-7%,99% (active),90% (active),20%,99% (active),87.9% (active)
Cc1cccc2c(C(=O)CBr)cc(-c3ccc(Cl)cc3)nc12,54,91% (active),95.7% (active),89% (active),93% (active),95.3% (active),96% (active),91% (active),95.2% (active),36,85% (active),85.8% (active),74% (active),92% (active),95% (active),88% (active),90% (active),95.5% (active)
CN(C)CC(CN(C)C)C(=O)c1ccc2c(c1)OCO2,-8,-30%,84.7% (active),-15%,-13%,87% (active),-10%,-20%,92.6% (active),-6,-8%,58.1%,-5%,25%,58.6%,0%,-20%,93% (active)
O=C1C(Br)=C(Sc2ccc([N+](=O)[O-])cc2)C(=O)c2ccccc21,56,90% (active),93.5% (active),64%,94% (active),96.7% (active),51%,96% (active),96.6% (active),11,91% (active),84.2% (active),65%,96% (active),96.6% (active),33%,92% (active),97% (active)
O=C(Nc1nc2c(ncn2C2CC(OC(=O)c3ccccc3)C(COC(=O)c3ccccc3)O2)c(=O)[nH]1)c1ccccc1 (configuration not stated),3,5%,55.5%,8%,12%,38.5%,-16%,33%,69.6%,6,18%,66.4%,7%,10%,57.6%,9%,12%,60%
COc1cccc2c1C(=O)c1c(O)c3c(c(O)c1C2=O)C[C@@](O)(/C(C)=N/NS(C)(=O)=O)C[C@@H]3OC1CC(N)C(O)C(C)O1 (some centres not stated),42,94% (active),95.2% (active),18%,80% (active),81.3% (active),12%,77% (active),94.2% (active),15,52%,70% (active),12%,91% (active),90.5% (active),14%,89% (active),91.6% (active)
COc1cc2cnc(-c3ccccc3)cc2cc1OC,14,71% (active),43.5%,11%,76% (active),17.6%,5%,63%,13.9%,-15,99% (active),26.9%,48%,99% (active),81.3% (active),13%,86% (active),19.2%
O/N=C(/CCc1ccccc1Cl)c1ccccc1,3,34%,94% (active),-5%,55%,93.6% (active),3%,75% (active),96.3% (active),-2,41%,90.1% (active),6%,61%,87.2% (active),1%,80% (active),93.3% (active)
N#C/C(=C\NC(=S)Nc1cc(Cl)ccc1Cl)c1nc2ccccc2s1,21,25%,34.2%,7%,21%,15.1%,2%,4%,10.1%,20,29%,39.6%,7%,19%,37.4%,21%,12%,27.1%
Cc1ccc(SCN2CCCCC2)cc1 (tested in a mixture with another compound),21,29%,62%,1%,2%,12.6%,23%,22%,35.9%,-10,18%,0.35%,-9%,4%,1.2%,20%,44%,75.2% (active)
Fc1ccccc1CN1COc2c(cc(Cl)c3cccnc23)C1,11,71% (active),99% (active),-1%,43%,99.4% (active),2%,98% (active),99.5% (active),1,98% (active),99.1% (active),-11%,99% (active),99.2% (active),5%,98% (active),99.3% (active)
Nc1nc(N)c(N=O)c(Nc2cccc(Br)c2)n1,57,98% (active),1.15%,46%,99% (active),13.8%,70% (active),98% (active),-6.85%,48,98% (active),76.7% (active),50%,98% (active),56.1%,64%,98% (active),5.05%
CSc1ccc(/C=C2/C[N+](C)(C)C/C(=C/c3ccc(SC)cc3)C2=O)cc1,41,41%,90.6% (active),22%,22%,90.7% (active),34%,34%,87.3% (active),20,20%,86.5% (active),6%,6%,90.2% (active),32%,32%,86.7% (active)
CN(C)C(=S)Oc1ccc(C(C)(C)C)cc1,-156,-68%,50.9%,-53%,-59%,-14.4%,-65%,-47%,40.5%,-72,-68%,-34.7%,-65%,-27%,60.4%,-129%,-123%,29.1%
c1ccc2c3ccn4ccc5c6ccccc6[nH]c5c4c-3nc2c1,38,96% (active),65.3%,28%,88% (active),47.1%,27%,93% (active),47.2%,24,39%,34.1%,29%,96% (active),43.8%,33%,98% (active),85.4% (active)
